# Compounds with a hit are over-represented: about 11% of the library has one in this group of screens.
# Coupling enz = counter-screen for Giardia aldolase inhibitors: coupling enzyme system. coupling enzyme system counterscreen, AmpLite Red fluorescence. activity change, negative = inhibition, % at 58.2 µM, hits read low. 290,000 compounds, 0.67% hits; in the data active = activity change below about -30%
#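 Compounds tested against the coupling enzymes alone at 57.5 uM final; readout was AmpLite Red fluorescence (525/598 nm) after 20 min at RT.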
# Sfp inh = blocks B. subtilis Sfp PPTase activity | 310,000 compounds, 3.5% hits | Potency, µM, inactives show largest response in the series, negative = inhibition, most hits filed as inhibitors | AID 1490 | Biochemical Sfp PPTase activity, qHTS | Q9F4F7;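 note: the enzyme is Sfp with the accession as filed and its product quenches rhodamine fluorescence; potency is the fitted concentration of half-maximal effect; 0% = enzyme reaction without inhibitor and -100% = no enzyme wells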
#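 With Hepes-Na pH 7.6 buffer containing 10 mM MgCl2, Sfp (15 nM) modified BHQ-2-YbbR (12.5 uM) using rhodamine-CoA (5 uM). Two reads 30 minutes apart at 525/598 nm yielded each well's rate.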
# Tau fluor counter = counter-screen for tau fibril formation inhibitors; tau K18 P301L Alexa594 fluorescence, heparin fibrillization; Potency, µM (titrated, usually from 57.7 µM), for the others: at the top dose activity change, negative = decrease; 280,000 compounds, 0.93% hits; note: potency is the fitted concentration of half-maximal effect; nearly all actives have a fitted effect of over 55% in size
#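 Human tau K18 P301L (15 uM unlabeled, 0.24 uM Alexa 594-labeled) in 100 mM sodium acetate pH 7 with 20 uM heparin, 6 hr at 37 C. ThT 30 uM added, 1 hr ambient; Alexa 594 FP and total fluorescence read at 555/632 nm.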
# G9a inh = blocks human histone lysine methyltransferase G9a. Q96KQ7. G9a H3K9 monomethylation, AlphaScreen, 2 h. Potency, µM (top dose mostly 102 µM), for the others: at the top dose activity, negative = inhibition, hits mostly inhibitors. 350,000 compounds, 8.8% hits. AID 504332; note: potency is the fitted concentration of half-maximal effect; nearly all actives have a fitted effect of over 75% in size
# Target sequence (Q96KQ7 913-1193 limits assumed): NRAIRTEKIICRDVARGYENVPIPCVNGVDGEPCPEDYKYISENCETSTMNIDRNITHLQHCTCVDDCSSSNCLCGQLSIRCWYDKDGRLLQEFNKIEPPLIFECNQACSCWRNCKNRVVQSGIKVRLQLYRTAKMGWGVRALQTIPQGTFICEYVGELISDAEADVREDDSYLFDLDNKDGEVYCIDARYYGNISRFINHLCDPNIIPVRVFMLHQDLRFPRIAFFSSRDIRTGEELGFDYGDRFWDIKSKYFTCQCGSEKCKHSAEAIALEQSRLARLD
#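 Signal arises when biotinylated H3K9 peptide, once monomethylated, bridges streptavidin donor and antibody-captured acceptor beads. Enzyme at 20 nM was preincubated 15 min with test compounds; peptide 500 nM and SAM 20 uM then reacted for 2 h.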
# Tau fibril ThT = blocks human tau fibril formation measured by thioflavin T | Potency, µM (highest dose often 57.4 µM), without a hit: top-dose activity, negative = inhibition, usual class: inhibitors | recombinant tau K18 P301L (four-repeat tau fragment), heparin-induced fibrillization, ThT fluorescence | P10636 | 270,000 compounds, 2.1% hits | AID 1460; note: potency is the fitted concentration of half-maximal effect; nearly all actives have a fitted effect of over 55% in size
# Target sequence (P10636 561-689 P618L limits assumed): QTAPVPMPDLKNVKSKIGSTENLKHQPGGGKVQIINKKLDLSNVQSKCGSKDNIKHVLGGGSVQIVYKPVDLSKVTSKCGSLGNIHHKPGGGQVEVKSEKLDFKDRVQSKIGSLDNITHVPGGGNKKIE
#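 Aggregation was driven by heparin (20 uM final) acting on recombinant tau […] bearing P301L in 100 mM sodium acetate pH 7; fibrils were detected with Thioflavin T.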
# Tau fibril FP = inhibitors of human tau fibril formation. K18 P301L tau heparin fibrillization, Alexa594 FP, 6 h. Potency, µM (titrated, usually from 57.7 µM), inactives show at the top dose activity, negative = inhibition, hits mostly inhibitors. 280,000 compounds, 0.39% hits. AID 1468; note: potency is the fitted concentration of half-maximal effect; nearly all actives have a fitted effect of over 55% in size
#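 Read-out: fluorescence polarization of Alexa 594-labeled tau (0.24 uM), 555 nm excitation, 632 nm emission. Mixtures held 15 uM unlabeled K18 P301L, compound and 20 uM heparin, pH 7 acetate buffer, incubated 6 hr at 37 C.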
# Active calls of the source: *; u = inconclusive; x = no result given; ! = a repeat was not active; [ ] = another dose, or the depositor's remark. Unless noted, calls come from the whole dose curve; as a rule, active = well fitted curve in the direction sought with a large enough effect; inconclusive = small, poorly fitted or top-dose-only effect, or another doubt; inactive = no such curve, though single readings can be large; an effect the other way counts as inactive or inconclusive. Unless noted, % is set by controls: 0 for no effect and ±100 for the full control effect.
SMILES,Coupling enz,Sfp inh,Tau fluor counter,G9a inh,Tau fibril ThT,Tau fibril FP
Cc1sc2ncnc(N3CCC(C(=O)Nc4cc(S(C)(=O)=O)ccc4Cl)CC3)c2c1C,x,x,x,-35.7%,x,x
O=C(CN1c2ccccc2Sc2ccccc21)NNC(=S)Nc1ccc(Cl)cc1,8.0,4.6%,x,28.2µM*,x,x
FC(F)(F)c1ccc(C2Nc3cccc4cccc(c34)N2)cc1,-1.5,-0.5%,-16.8%,35.5µM*,u,-4.2%
CCOc1cc(CNC(=O)C2CCN(c3nc4ccccc4[nH]3)CC2)cc(OCC)c1OCC,x,x,-15.4%,-3.3%[59 µM],u,2.9%
O=S(=O)(c1ccccc1)N1N=C(c2ccccc2)CC1c1ccccc1 (stereo not drawn),2.3,5.5%,-25.3%,-18.8%,-6.8%,-6.1%
COc1cc(C(=S)N2CCOCC2)cc(OC)c1OC,1.7,50.1µM*!,u,39.8µM*,x,10.9%
Nc1cc(S(=O)(=O)Nc2ccccc2Cl)ccc1N1CCOCC1,1.9,-5.4%,-29.1%,u,-16.7%,-14.5%
CC(C)CNC(=S)N1CCN(C)CC1,-4.6,-19.0%,1.0%,3.98µM*,0.7%,-3.2%
CCc1nnc(SCc2cccc(Cl)c2)c2cc3sccc3n12,x,x,-28.7%,27.8%[59 µM],u,-4.5%
COc1ccc(Cl)cc1NC(=S)NNC(=O)c1cccs1,-1.1,16.1%,-23.6%,28.2µM*,u,7.1%
Cc1ccc([C@@H]2C3COCC=C3C(C#N)=C(N)C2(C#N)C#N)o1 (stereo partly drawn),3.0,-29.1%,-15.9%,u,25.1µM*,u
COc1ccc(/C=C(\C#N)C(=O)NCCc2ccccc2)cc1OCc1ccccc1,-8.8,12.7%,-2.4%,1µM*,-2.9%,-3.7%
CCCCn1c(N)c(N(CCOC)C(=O)c2cnccn2)c(=O)[nH]c1=O,x,x,x,6.7%[59 µM],x,x
COc1ccc(O)c(CN2CCCC(N3CCN(c4ccccc4OC)CC3)C2)c1 (stereo not drawn),-1.5,12.4%,x,4.9%,x,x
O=C(NCCN1CCNC1=O)C1CCC(=O)N(Cc2cccc(C(F)(F)F)c2)C1 (stereo not drawn),5.1,4.2%,x,-9.3%,x,x
CC(C)=CC1C(CO)C1(C)C (stereo not drawn),2.2,10.5%,-0.1%,x,-2.0%,-2.2%
COc1ccccc1N1C(=O)C2CC(C)=C(C)CC2C1=O (stereo not drawn),0.5,9.8%,-7.2%,15.4%[59 µM],-7.4%,0.9%
COc1cc(/C=N/N(c2ccccc2)c2ccccc2)ccc1O,0.1,15.4%,x,28.2µM*,x,x
COc1ccc(-c2noc(CN(C(C)C)S(=O)(=O)c3ccc(Br)cc3)n2)cc1,x,x,-29.9%,48.5%[59 µM],-0.5%,-4.6%
O=C(O)CC(NC(=O)c1ccncc1)c1ccccc1 (stereo not drawn),-0.6,13.5%,8.4%,u,13.8%,0.2%
O=C(OCc1cc(=O)n2nc(-c3cccs3)sc2n1)c1cccc(F)c1,x,x,2.1%,10.3%[59 µM],u,-2.0%
Cn1c(-c2ccccc2)cnc1NCc1ccccc1O,x,x,-9.8%,10µM*,-1.1%,-0.4%
Cc1cc(C)c(Nc2nc3ccccc3n3c(C)nnc23)c(C)c1,x,x,-13.7%,-17.0%[59 µM],-6.4%,u
O=[N+]([O-])c1ccc(NC2CCCC2)cc1,0.2,4.0%,-1.6%,-5.6%[59 µM],u,3.2%
COc1cccc(CNC(=O)CCCn2c(=O)c3cccn3c3ccc(F)cc32)c1OC,x,x,-9.4%,4.2%[59 µM],7.3%,-9.1%
SMILES,Coupling enz,Sfp inh,Tau fluor counter,G9a inh,Tau fibril ThT,Tau fibril FP
CC(C)(C)c1ccc(S(=O)(=O)O/N=C2/CCCCC2c2ccc([N+](=O)[O-])cc2[N+](=O)[O-])cc1 (stereo not drawn),0.9,-1.7%,-6.5%,-8.4%[12.7 µM],-18.1%,-3.5%
COc1ccc(-c2ccc(/C=N/NC(=O)c3cccnc3)o2)c([N+](=O)[O-])c1,3.3,-23.9%,-24.6%,7.1%[59 µM],2.82µM*,u
CC(CCc1ccccc1)NC(=O)CN1C(=O)NC2(CCCCC2C)C1=O (stereo not drawn),x,x,x,11.6%[12.7 µM],x,x
Cc1ccc(CNC(=O)c2ccc3c(c2)NC(=O)C(CS(=O)(=O)Cc2cccc(C)c2)N3)cc1 (stereo not drawn),x,x,u,14.1µM*,u,u
Cc1cccc(N(CC(=O)NCc2ccccc2)C(=O)Cn2nnc(-c3ccc(C)o3)n2)c1,0.8,21.7%,-6.0%,-3.7%,-1.0%,0.7%
N#CCN1CCN(CC(=O)c2ccc(Br)cc2)CC1,4.5,-0.1%,-26.2%,12.6µM*,x,-7.7%
CC(=O)Nc1cccc(NC(=S)Nc2ccc(F)c(Cl)c2)c1,-1.0,35.5µM*,u,u,u,-11.6%
CCN1C(=O)/C(=C2\SC(=S)N(NC(=O)c3cccnc3)C2=O)c2ccccc21,-17.7,-10.5%,x,39.8µM*,x,x
Cc1c(S(=O)(=O)N(C)C2CCCCC2)c(=O)n(C)c(=O)n1C,x,x,x,-11.6%,x,x
Cc1cccc(-c2nnc3sc(-c4ccccc4C)nn23)c1,-0.8,50.1µM*,-4.8%,16.0%,u,7.1%
C=C1c2ccccc2NC(=O)N1c1ccc(OC)cc1,0.0,-3.4%,-10.9%,20µM*,u,-12.1%
O=C(O)c1cccc(Nc2ccc([N+](=O)[O-])c3nonc23)c1,-14.5,2.4%,x,70.8µM*,x,x
OC(COC(c1ccccc1)c1ccccc1)CN1CCc2ccccc2C1 (stereo not drawn),-1.0,-15.7%,-4.4%,17.2%[59 µM],-9.1%,2.2%
c1ccc(OCCCCn2cnc3ccccc32)cc1,0.1,10.1%,-9.5%,4.3%[59 µM],-8.6%,7.1%
COC(=O)c1cccnc1-n1c(=O)c2cccnc2n(CC(=O)Nc2ccccc2F)c1=O,x,x,-9.7%,-8.2%[59 µM],-3.8%,-4.5%
O=C(NNC(=S)Nc1ccc(F)c(Cl)c1)C1CC1,-1.2,23.2%,-3.2%,u,-3.5%,-0.3%
COc1ccc(CC(=O)NCc2n[nH]c(=S)n2-c2cccc(C)c2)cc1,-1.2,12.1%,-3.1%,11.2µM*,-8.7%,0.8%
COc1ccc(CN2CCSCC2)c(C)c1C,-0.1,-6.7%,x,3.55µM*,x,x
Cc1cc(NC(=O)c2ccco2)cc(-c2nc3cc(Cl)ccc3o2)c1O,x,x,u,27.0%[59 µM],u,-3.2%
CN(C)c1nc(-c2cn(CCC#N)c3ccccc23)cs1,-4.4,-25.2%,x,28.2µM*,x,x
COc1ccc(NS(=O)(=O)c2cc(NC(=O)c3ccco3)ccc2N2CCCC2)cc1,3.2,-11.5%,u,39.8µM*,u,14.1%
CCOC(=O)c1ccc(NC(=O)c2nccnc2C(=O)O)cc1,-8.8,-25.9%,-13.8%,28.2µM*,-8.3%,-10.5%
CCCN(C(=O)c1cc(Cl)nc2ccccc12)c1c(N)n(Cc2ccccc2)c(=O)[nH]c1=O,x,x,x,6.7%[12.7 µM],x,x

# High-throughput results as filed in PubChem.
